These results are taken from PubChem BioAssay (NCI).

The nature of assay [1]: NCI Yeast Anticancer Drug Screen. Data for the rad50 strain (AID 155).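 Further: 0% = growth of vehicle-only cultures of the same strain.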 The following applies: S. cerevisiae rad50 strain growth inhibition; at 50.0 µM; active compounds read high. Put shortly:
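Relative growth inhibition (compound vs vehicle) was measured in yeast with a defined repair-gene alteration.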

Assay [2] in a line: NCI Yeast Anticancer Drug Screen. Data for the mec2-1 strain (AID 157). Conditions: S. cerevisiae mec2-1 strain, at 50.0 µM, active compounds read high. Put shortly:
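Vehicle-treated cultures served as reference for growth inhibition of compound-exposed mec2-1 yeast.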

The nature of assay [3]: NCI Yeast Anticancer Drug Screen. Data for the sgs1 mgt1 strain (AID 161).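 Further: 0% = growth of cultures given vehicle only.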 Conditions: S. cerevisiae sgs1 mgt1 strain, at 50.0 µM, active compounds read high. Put shortly: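 Genetically altered yeast, compound exposure, growth inhibition relative to vehicle.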
The nature of assay [4]: NCI Yeast Anticancer Drug Screen. Data for the cln2 rad14 strain (AID 165).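 Further: 0% = growth equal to vehicle treated cultures.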 The following applies: S. cerevisiae cln2 rad14 strain, at 50.0 µM, active compounds read high. Put shortly: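 Each compound was tested on cln2 rad14 yeast. Inhibition of growth was calculated against vehicle-exposed controls.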
Assay [5] in a line: NCI Yeast Anticancer Drug Screen. Data for the bub3 strain (AID 167). Conditions: S. cerevisiae bub3 mutant strain, at 50.0 µM, active compounds read high. Put shortly:
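Screening used yeast with an engineered genetic alteration affecting cell cycle control. Compound-exposed cultures were compared with vehicle cultures, and reduced growth was taken as inhibition.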

The nature of assay [6]: NCI Yeast Anticancer Drug Screen. Data for the mlh1 rad18 strain (AID 175). Conditions: S. cerevisiae mlh1 rad18 strain growth inhibition; at 50.0 µM; active compounds read high. In a few lines: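 Vehicle-treated cultures served as the reference for growth inhibition in a yeast strain carrying DNA damage repair alterations exposed to each compound.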

This is part of a sample that, as a whole, favours compounds with a hit. Of some 79,000 tested, about 15% had one in any assay. A number with no mark means an inactive call. Active and inactive are the calls of the source. No stated cut-off is given here; in the data, active means growth inhibition above about 70%; inactive means the rest.

Regarding `CC(=O)Cc1ccc2c(c1)OCO2`, the growth inhibition in assay [1] was 13.2%; in assay [2], -11.4%; in assay [3], -0.35%; in assay [4] it was 1.1%; in assay [5], -16.9%; in assay [6], 22.9%.

Turning to `[N-]=[N+]=C1C(=O)C2CC3CC1CC2C3` (stereo not given), the growth inhibition in assay [1] was -3.55%; in assay [2], 12.7%; in assay [3], -9.35%; in assay [4] it was 8.55%; in assay [5], 1.9%; in assay [6], 1.5%.

As for `F[C](F)(F)[Hg][c]1ccccc1`, the growth inhibition is 99.3% (active) in assay [1]; 99.7% (active) in assay [2]; 99.5% (active) in assay [3]; 98.8% (active) in assay [4]; 99.5% (active) in assay [5]; 99.3% (active) in assay [6].

As for `CCOP(C)(=O)C(N)Cc1ccc(OC)c(OC)c1` (stereo not given), the growth inhibition in assay [1] is -39.6%; in assay [2], -59.5%; in assay [3], -40.1%; in assay [4], -16.4%; in assay [5], 1.1%; in assay [6] it was -34.5%.

Turning to `[NH2-].[NH2-].[NH2-].[NH2-].[NH2-].[NH2-].[Ru+6]`, the growth inhibition in assay [1] was -15.8%; in assay [2], -12.1%; in assay [3], -21.9%; in assay [4] it was 9.4%; in assay [5] it was -24.1%; in assay [6] it was -20.8%.
